Here are results for 41 compounds from ChEMBL document CHEMBL1157539, “Thousands of chemical starting points for antimalarial lead identification” (Nature, 2010).

The subject of experiment [1] is Plasmodium falciparum. Put plainly: GSK_TCMDC: Inhibition of Plasmodium falciparum 3D7 in whole red blood cells, using parasite LDH activity as an index of growth. Test compounds present at 2uM. It counts as functional.
Experiment [2] has as its system Plasmodium falciparum. Put plainly: GSK_TCMDC: Inhibition of Plasmodium falciparum Dd2 in whole red blood cells, using parasite LDH activity as an index of growth. Test compounds present at 2uM. Format: functional.

Usually Inhibition stands for the percentage by which the read-out fell short of the control. As for `CCOc1cc(Cc2cnc(N)nc2N)ccc1OC.Cl`, the figures for the Inhibition in experiment [1] and in experiment [2] were 88% and 0%, respectively.
As for `Cn1c(N)cc(-c2cccc(I)c2)c2c(=O)nc(N)nc1-2`, the Inhibition in experiment [1] was 89%; in experiment [2], 75%.
The corresponding values for `Cc1nc(C)c(-c2ccc(Oc3ccc([S+](C)[O-])cc3)cc2)c(O)c1Br` (configuration not stated) are 91% and 64%.
The corresponding values for `COc1ccc(C2c3ccccc3-c3nc(N)nc(N)c3C2C)cc1` (configuration not stated) are 97% and 0%.
The corresponding values for `CCOc1cc(OCC)c2ccccc2c1CNCCCCCCNCc1c(OCC)cc(OCC)c2ccccc12.CS(=O)(=O)O` are 100% and 89%.
Take `CC(CNC(=N)c1cccc(C(=N)NCC(C)Oc2cccc(C3CCCCC3)c2)n1)Oc1cccc(C2CCCCC2)c1.Cl` (configuration not stated): the results for the Inhibition in experiment [1] and in experiment [2] were 90% and 31%, respectively.
The corresponding values for `Nc1nc(N)c2cc(Cc3ccccc3Cl)cnc2n1` are 93% and 0%.
As for `CCC(=C(CC)c1ccc(O)c(CNC2CCCCC2)c1)c1ccc(O)c(CNC2CCCCC2)c1.Cl`, the Inhibition in experiment [1] and in experiment [2] was 100% throughout.
Regarding `COc1ccc(OC)c(Cc2c(C)nc3nc(N)nc(N)c3c2C)c1.Cl`, the Inhibition came out at 90% in experiment [1] and 0% in experiment [2].
In the case of `Cl.FC(F)(F)c1ccc2c(NCCCNc3ccnc4cc(C(F)(F)F)ccc34)ccnc2c1`, the Inhibition in experiment [1] and in experiment [2] was 100% in each case.
On to `Nc1nc(N)c2c(Oc3cccc(Cl)c3)cccc2n1`, for which the Inhibition is listed as 97% in experiment [1] and 7% in experiment [2].
Regarding `CCCCCCn1ccc2c3c(N)nc(N)nc3ccc21`, the Inhibition in experiment [1] is recorded as 99%; in experiment [2] it was 91%.
On the same counts, the results for `CCN(C)C(=O)n1ncc2c3c(N)nc(N)nc3ccc21` are 95% and 0%.
Regarding `CC(C)n1c(C(C)(C)C)cc2c3c(N)nc(N)nc3ccc21`, the Inhibition amounted to 100% in experiment [1] and 99% in experiment [2].
The corresponding values for `COc1cc(Cc2cnc(N)nc2N)cc(OCCCCCCC(=O)O)c1OC` are 90% and 2%.
On the same counts, the results for `Cc1[nH]c(C)c(-c2ccc(Oc3cccc(C(F)(F)F)c3)cc2)c(=O)c1Br` are 99% and 97%.
On the same counts, the results for `CC(C)(C)c1ccc(Cc2cccc3nc(N)nc(N)c23)cc1` are 100% and 51%.
On to `CC/N=C(/NCCCCCCN/C(=N/CC)NCc1ccccc1)NCc1ccccc1.I`, for which the Inhibition in experiment [1] amounted to 96%; in experiment [2], 95%.
The corresponding values for `Nc1nc(N)c2c(ccc3c2ccn3Cc2cccc(F)c2)n1` are 100% and 99%.
On the same counts, the results for `COc1ccccc1-c1nc2c(ccc3nc(N)nc(N)c32)[nH]1` are 100% and 93%.
On the same counts, the results for `CC(C)CNc1nc(N)nc2ccc3c(ccn3CC(C)C)c12` are 99% and 51%.
Regarding `Cc1nc(C)c(-c2ccc(Sc3ccc(Cl)cc3)cc2)c(O)c1Br`, the Inhibition is listed as 98% in experiment [1] and 97% in experiment [2].
The corresponding values for `CCOc1cc2ncnc(Nc3ccc(OCc4c(Cl)cccc4Cl)c(OC)c3)c2cc1OCC.Cl` are 89% and 12%.
In the case of `CCCCCCCN(Cc1ccc(OC(C)(C)C(=O)OCC)cc1)C(=O)Cc1ccc(F)cc1F`, the figures for the Inhibition in experiment [1] and in experiment [2] were 93% and 95%, respectively.
On the same counts, the results for `CCCOc1ccc(CNCCCCCCNCc2ccc(OCCC)c3ccccc23)c2ccccc12.CS(=O)(=O)O` are 100% and 96%.
On the same counts, the results for `CCCc1cc(Cc2cnc(N)nc2N)cc2c1OC(C)(C)C2.Cl` are 89% and 3%.
On the same counts, the results for `CC(C)(C)c1ccc(-c2nnc(N)nc2N)cc1` are 92% and 0%.
On to `Nc1nc(N)c2c3c(ccc2n1)CCC3`, for which the Inhibition in experiment [1] worked out at 92%; in experiment [2] it was 2%.
On the same counts, the results for `COc1cc(CCNC(=O)Cc2ccc3ccccc3c2)ccc1OCc1ccccc1` are 93% and 61%.
The corresponding values for `CCN(CC)CCCC(C)Nc1ccnc2cc(C#N)ccc12` (configuration not stated) are 100% and 80%.
The corresponding values for `C=CCOc1ccc(Cc2cnc(N)nc2N)cc1CCC` are 93% and 0%.
On to `CCCCc1nc2nc(N)nc(N)c2cc1CCC`, for which the Inhibition was determined as 97% in experiment [1] and 0% in experiment [2].
The corresponding values for `CCCCc1cc(Cc2cnc(N)nc2N)cc(OC)c1OC.Cl` are 86% and 0%.
The corresponding values for `CCCCCCCCCC(=O)NCC1CC(Br)=NO1` (configuration not stated) are 87% and 42%.
On the same counts, the results for `Nc1nnc(-c2ccc(Cl)c(Br)c2)c(N)n1` are 86% and 0%.
On to `Cc1cccc(Cn2ccc3c4c(N)nc(N)nc4ccc32)c1`, for which the Inhibition is listed as 95% in experiment [1] and 98% in experiment [2].
On the same counts, the results for `CC1CCNc2ccc(Cc3cnc(N)nc3N)cc21.Cl` (configuration not stated) are 82% and 0%.
The corresponding values for `CN(Cc1cnc2nc(N)nc(N)c2n1)c1ccc(C(=O)N[C@H](CCC(=O)OC(C)(C)C)C(=O)N[C@@H](CCC(=O)OC(C)(C)C)C(=O)OC(C)(C)C)cc1` are 85% and 1%.
On the same counts, the results for `Br.CC(C)(C)OC(=O)N[C@@H](CS(=O)(=O)CCNC(=N)COCc1ccccc1)C(=O)OC(C)(C)C` are 88% and 76%.
With `CCC(C(C)C)n1ccc2c3c(N)nc(N)nc3ccc21` (configuration not stated), the Inhibition in experiment [1] and in experiment [2] was 95% in each case.
As to `Cl.Nc1nc(N)c2c(n1)CCc1cc(Br)ccc1-2`, the Inhibition in experiment [1] turned out to be 87%; in experiment [2], 4%.
